One test deals with Staphylococcus aureus. Conditions: Concentration 32 ug.mL-1;; ASSAY_TEST Inhibition of Bacterial Growth; detection method Absorption (OD600); MEDIA CAMHB; plate type 384well; NBS; CORNING #3640; time 18 hr.
Another test relates to Escherichia coli. The following applies: Concentration 32 ug.mL-1;; ASSAY_TEST Inhibition of Bacterial Growth; detection method Absorption (OD600); MEDIA CAMHB; plate type 384well; NBS; CORNING #3640; time 18 hr.

Each structure is given as a SMILES string. Results with a measured potency or affinity are listed apart.

As for `Cc1cccc(N(Cc2cccc(Cl)c2)S(=O)(=O)c2cccn3c(C)nnc23)c1`, the Inhibition (commonly the drop in the measured response relative to a control, in per cent) is recorded as 2.81% with Staphylococcus aureus and -5.89% in the test on Escherichia coli.
Regarding `Cc1ccc(N(CC(=O)OC(C)(C)C)S(=O)(=O)c2ccc3nnc(C)n3c2)cc1`, the Inhibition in the test with Staphylococcus aureus is recorded as 2.37%; in the test on Escherichia coli, -3.61%.
On to `COc1ccc(-c2cc3c4nn(CC(=O)Nc5ccc(F)cc5)c(=O)n4ccn3n2)cc1`, for which the Inhibition with Staphylococcus aureus is recorded as -1.37%; in the test on Escherichia coli, -7.82%.
`O=S(=O)(Nc1ccc2c(c1)OCCO2)c1ccc2nncn2c1`: the Inhibition in the test on Staphylococcus aureus is given as 11.97%; with Escherichia coli it was -4.23%.
With `CCOC(=O)c1ccc(NC(=O)Cn2nc3c4cc(-c5ccc(Cl)cc5)nn4ccn3c2=O)cc1`, the values for the Inhibition with Staphylococcus aureus and in the test with Escherichia coli were 1.13% and -5.39%, respectively.
On to `CCCCOc1ccc(-c2cc3c4nnc(SCC(=O)Nc5ccc(F)cc5)n4ccn3n2)cc1`, for which the values for the Inhibition in the test on Staphylococcus aureus and with Escherichia coli were 2.53% and -6.79%, respectively.
Turning to `O=C(Cn1nc2c(SC3CCCCC3)nccn2c1=O)N1CCN(c2ccc(F)cc2)CC1`, the Inhibition in the test on Staphylococcus aureus is on record as 8.31%; in the test with Escherichia coli, -3.97%.
For `CCc1nnc2c(SCC(=O)NCc3ccccc3Cl)nc3ccccc3n12`, in that order: 4.41% and -6.59%.
As to `CC(C)NC(=O)CCn1c(=O)c2ccccc2n2c(=O)n(CC#N)nc12`, the values for the Inhibition with Staphylococcus aureus and in the test on Escherichia coli were -1.98% and 0.48%, respectively.
As to `Cc1ccc(Oc2nccn3c(=O)n(CC(=O)Nc4ccccc4Br)nc23)cc1`, the Inhibition is 10.09% in the test on Staphylococcus aureus and -0.96% in the test with Escherichia coli.
Turning to `CCc1ccc(NC(=O)Cn2nc3c(=O)n(-c4ccc(Br)cc4)ccn3c2=O)cc1`, the Inhibition in the test on Staphylococcus aureus is on record as -5.7%; with Escherichia coli, -7.12%.
As for `COc1ccc(CNC(=O)CSc2nnc3c4cc(-c5ccc(C)cc5)nn4ccn23)cc1`, the results for the Inhibition in the test on Staphylococcus aureus and with Escherichia coli were 4.45% and -3.09%, respectively.
As for `O=C(Cn1nc2c(N3CCOCC3)nccn2c1=O)NCc1ccc(F)cc1`, the Inhibition in the test with Staphylococcus aureus is reported as 19.72%; with Escherichia coli, 0.87%.
Consider `CCCN(C)c1nccn2c(=O)n(CC(=O)Nc3ccc(Br)cc3)nc12`, for which the Inhibition is recorded as 8.04% in the test on Staphylococcus aureus and -5.88% in the test with Escherichia coli.
For `O=C(Cn1nc2ccc(SC3CCCCC3)nn2c1=O)Nc1ccc(F)c(F)c1`, in that order: -4.22% and -6.38%.
Regarding `CCc1ccc(N(Cc2ccccc2F)S(=O)(=O)c2cccn3c(CC)nnc23)cc1`, the Inhibition in the test with Staphylococcus aureus is reported as -9.17%; in the test with Escherichia coli, 1.03%.
With `CCc1ccc(NC(=O)Cn2nc3ccc(SC(C)(C)C)nn3c2=O)cc1`, the Inhibition is on record as 4.76% with Staphylococcus aureus and -1.87% in the test on Escherichia coli.
As to `CCCN(C)c1nccn2c(=O)n(CC(=O)Nc3ccc(F)cc3)nc12`, the Inhibition in the test with Staphylococcus aureus is recorded as 13.38%; in the test on Escherichia coli, -2.86%.
For `COc1cccc(CN(c2cc(F)cc(F)c2)S(=O)(=O)c2ccc3nnc(C)n3c2)c1`, in that order: 7.94% and -9.84%.
On to `CCCNC(=O)Cn1nc2cc(C)nc(Nc3cc(C)cc(C)c3)n2c1=O`, for which the Inhibition with Staphylococcus aureus is 13.08%; with Escherichia coli, 0.71%.
For `O=S(=O)(c1cccn2cnnc12)N(Cc1ccc(F)cc1)c1ccc(F)c(F)c1`, the Inhibition is 8.71% in the test with Staphylococcus aureus and -1.75% in the test with Escherichia coli.
Turning to `COc1ccc(NC(=O)c2ccc3nn(CC(=O)Nc4ccc(S(C)(=O)=O)cc4)c(=O)n3c2)cc1`, the Inhibition is reported as 11.72% in the test with Staphylococcus aureus and -6.83% with Escherichia coli.
Turning to `COc1cc(NC(=O)Cn2nc3c4c5c(sc4ncn3c2=O)CCCC5)cc(OC)c1`, the values for the Inhibition in the test with Staphylococcus aureus and in the test on Escherichia coli were -0.84% and -8.54%, respectively.
As for `COC(=O)c1ccc(CN(c2ccc(Cl)cc2)S(=O)(=O)c2ccc3nncn3c2)o1`, the Inhibition is on record as 10.93% with Staphylococcus aureus and -7.28% with Escherichia coli.
On to `O=S(=O)(c1ccc2nncn2c1)N(Cc1cc(F)cc(F)c1)c1ccc(F)c(F)c1`, for which the Inhibition with Staphylococcus aureus is given as 8.61%; with Escherichia coli, -4.86%.
`Cc1ccc(C)c(NC(=O)Cn2nc3c(SCc4ccc(Cl)cc4)nccn3c2=O)c1`: the Inhibition with Staphylococcus aureus was 7.31%; with Escherichia coli, -3.74%.
`Cc1nnc2ccc(S(=O)(=O)N(Cc3ccccc3F)c3ccc(Cl)cc3)cn12`: the Inhibition in the test with Staphylococcus aureus was -12.68%; in the test on Escherichia coli it was -19.04%.
For `Cc1ccc(NC(=O)Cn2c(=O)c3nnc(C(C)C)n3c3ccccc32)cc1`, in that order: -2.26% and 0.43%.
In the same order, the values of `O=c1n(Cc2nc(-c3ccc(F)cc3)no2)nc2ccc(-c3ccccc3)nn12` are 3.21% and -3.67%.
As for `Cc1ccc(NC(=O)CSc2nc3ccccc3n3cnnc23)c(Br)c1`, the Inhibition with Staphylococcus aureus is reported as -13.31%; in the test on Escherichia coli, -9.92%.
On to `CCc1ccc(NC(=O)CSc2nnc3ccc(C(=O)Nc4cccc(F)c4)cn23)cc1`, for which the Inhibition in the test with Staphylococcus aureus was 9.49%; with Escherichia coli it was -4.13%.
For the molecule `Cc1cccc(Oc2nccn3c(=O)n(CC(=O)Nc4cccc(C(F)(F)F)c4)nc23)c1C`, the Inhibition in the test with Staphylococcus aureus is 4.71%; in the test with Escherichia coli it was -4.64%.
In the case of `CC(C)c1nnc2c(SCC(=O)Nc3ccccc3F)nc3ccccc3n12`, the Inhibition is given as 10.78% in the test on Staphylococcus aureus and -2.22% with Escherichia coli.
On to `Cc1ccc(NC(=O)Cn2nc3ccc(SC(C)C)nn3c2=O)c(Cl)c1`, for which the Inhibition in the test with Staphylococcus aureus is -9.9%; in the test on Escherichia coli it was 1.89%.
As for `CCCCn1c(=O)c2sccc2n2c(=O)n(CC(=O)N(C)c3ccccc3)nc12`, the values for the Inhibition with Staphylococcus aureus and in the test on Escherichia coli were -8.63% and -12.98%, respectively.
For the molecule `Cc1ccc(NC(=O)Cn2nc3c(N4CCOCC4)nccn3c2=O)cc1Cl`, the Inhibition in the test with Staphylococcus aureus turned out to be 10.97%; in the test on Escherichia coli it was 1.83%.
For `COc1ccc(-c2cc3c4nnc(CCC(=O)NCc5ccc(OC)c(OC)c5)n4ccn3n2)cc1`, in that order: 6.96% and -5.17%.
On to `CC(=O)c1cccc(NC(=O)CSc2nc3ccccc3n3c(C)nnc23)c1`, for which the values for the Inhibition in the test on Staphylococcus aureus and with Escherichia coli were -0.38% and -4.41%, respectively.
With `COc1ccc(Cl)cc1NC(=O)CSc1nc2ccccc2n2cnnc12`, the Inhibition was 12.82% in the test with Staphylococcus aureus and 5.77% in the test on Escherichia coli.
Regarding `O=C(CSc1nnc2c(=O)n(-c3ccc(F)cc3)ccn12)N1CCN(c2ccccc2F)CC1`, the figures for the Inhibition in the test on Staphylococcus aureus and in the test on Escherichia coli were 14.78% and -0.33%, respectively.
As to `C=Cc1ccc(CN(c2ccc(C(C)C)cc2)S(=O)(=O)c2cccn3c(C)nnc23)cc1`, the figures for the Inhibition in the test on Staphylococcus aureus and with Escherichia coli were -12.1% and 1.96%, respectively.
As to `Cc1ccc(Oc2nccn3c(=O)n(CC(=O)Nc4ccc(C)cc4Br)nc23)cc1`, the Inhibition is listed as 4.05% in the test on Staphylococcus aureus and -2.42% in the test with Escherichia coli.
On to `Cc1cc(C)cc(Oc2nccn3c(=O)n(CC(=O)Nc4ccc(Cl)cc4F)nc23)c1`, for which the Inhibition with Staphylococcus aureus is 18.94%; in the test on Escherichia coli it was 4.01%.
For `CSc1cccc(NC(=O)Cn2nc3c(Oc4cc(C)cc(C)c4)nccn3c2=O)c1`, in that order: 3.38% and -5.29%.
Regarding `O=C(CSc1nnc2c(=O)n(-c3ccccc3)ccn12)Nc1ccccc1F`, the Inhibition is recorded as 8.41% in the test with Staphylococcus aureus and 1.53% with Escherichia coli.
As to `CCOc1ccc(-n2ccn3c(SCC(=O)c4c(C)[nH]c5ccccc45)nnc3c2=O)cc1`, the Inhibition with Staphylococcus aureus is given as -0.13%; in the test on Escherichia coli, -15.25%.
On to `Cc1cc(C)cc(NC(=O)Cn2nc3c4cc(-c5ccc(C)c(C)c5)nn4ccn3c2=O)c1`, for which the Inhibition is 5.77% with Staphylococcus aureus and -4.98% in the test on Escherichia coli.
Turning to `COc1cccc(C(=O)Cn2nc3n(CCC(C)C)c(=O)c4sccc4n3c2=O)c1`, the Inhibition in the test on Staphylococcus aureus is -4.77%; with Escherichia coli it was -5.88%.
`O=c1n(Cc2cc(F)cc(F)c2)nc2ccc(-c3ccccc3)nn12`: the Inhibition in the test on Staphylococcus aureus is 8.62%; in the test on Escherichia coli, -1.58%.
With `O=c1n(Cc2cccc(Cl)c2)nc2ccc(-c3ccccc3)nn12`, the Inhibition with Staphylococcus aureus came out at 13.35%; with Escherichia coli it was 0.79%.
Regarding `COc1ccc(-c2cc3c4nnc(SCC(=O)Nc5ccccc5Cl)n4ccn3n2)cc1`, the Inhibition in the test on Staphylococcus aureus was -12.96%; with Escherichia coli it was -8.41%.
In the case of `N#Cc1cccc(Cn2nc3ccc(S(=O)(=O)N4CCCCCC4)cn3c2=O)c1`, the Inhibition with Staphylococcus aureus was 10.44%; with Escherichia coli, -2.41%.
With `COC(=O)c1cccc(NC(=O)Cn2nc3ccc(-c4ccc(C)c(C)c4)nn3c2=O)c1`, the Inhibition in the test with Staphylococcus aureus was 2.69%; in the test on Escherichia coli, -10.93%.
For `CC(C)c1nnc2c(SCC(=O)N3CCN(c4ccccc4F)CC3)nc3ccccc3n12`, the Inhibition in the test on Staphylococcus aureus is listed as -2.06%; in the test on Escherichia coli it was -6.39%.
For `COc1ccc(NC(=O)Cn2nc3c(N4CCCC(C)C4)nccn3c2=O)cc1OC` (centres undefined), in that order: -18.12% and -13.91%.
In the same order, the values of `CCN(C(=O)CSc1nnc2c3cc(-c4ccc(OC)cc4)nn3ccn12)c1ccccc1` are 5.44% and -0.03%.
In the same order, the values of `CCCc1ccc(S(=O)(=O)Nc2ccc3nncn3n2)cc1` are 16.11% and 2.74%.
Take `Cc1ccc(-n2ccn3c(=O)n(Cc4ccccc4F)nc3c2=O)cc1C`: the values for the Inhibition with Staphylococcus aureus and in the test on Escherichia coli were 8.2% and -3.66%, respectively.
Take `Cc1ccc(CNC(=O)CSc2nnc3c(=O)n(-c4ccccc4)ccn23)cc1`: the Inhibition in the test with Staphylococcus aureus is reported as 12.76%; with Escherichia coli it was 0.71%.
`CSc1cccc(NC(=O)Cn2nc3ccc(SC(C)(C)C)nn3c2=O)c1`: the Inhibition is -2.88% in the test on Staphylococcus aureus and 1.52% with Escherichia coli.
For the molecule `COc1cccc(-n2ccn3c(SCC(=O)N4CCN(c5ccccc5F)CC4)nnc3c2=O)c1`, the Inhibition in the test on Staphylococcus aureus is reported as 12.37%; in the test on Escherichia coli, -5.42%.
For `O=c1c2sccc2n2c(=O)n(Cc3cccc(Cl)c3)nc2n1Cc1cccs1`, in that order: 18.24% and -5.83%.
With `Cc1nc(-c2ccccn2)cc2nn(CC(=O)Nc3ccccc3C(F)(F)F)c(=O)n12`, the Inhibition is given as 2.98% with Staphylococcus aureus and -9.66% with Escherichia coli.
For the molecule `COc1ccc(NC(=O)Cn2nc3c4c5c(sc4ncn3c2=O)CCCC5)cc1`, the Inhibition with Staphylococcus aureus is listed as 2.3%; in the test with Escherichia coli it was -5.34%.
For the molecule `COc1ccccc1CNC(=O)CSc1nnc2c3cc(-c4ccc(C)cc4)nn3ccn12`, the Inhibition is recorded as -5.58% in the test with Staphylococcus aureus and -8.49% with Escherichia coli.
As to `O=c1n(Cc2ccccc2F)nc2ccc(S(=O)(=O)N3CCCCCC3)cn12`, the Inhibition is 2.98% in the test on Staphylococcus aureus and -8.1% with Escherichia coli.
For the molecule `O=C(CSc1nnc2c(=O)n(-c3ccccc3)ccn12)Nc1ccc2c(c1)OCCO2`, the Inhibition is listed as 8.84% in the test with Staphylococcus aureus and -1.03% in the test with Escherichia coli.
For `O=c1n(Cc2cccc(C(F)(F)F)c2)nc2c(S(=O)(=O)N3CCCC3)cccn12`, in that order: 9.3% and -1.06%.
For `CCc1nnc2ccc(S(=O)(=O)N(Cc3cccc(OC)c3)c3ccc(F)cc3)cn12`, in that order: -0.44% and -12.34%.
`CCOc1ccccc1NC(=O)Cn1nc2c(Sc3ccccc3)nccn2c1=O`: the Inhibition with Staphylococcus aureus is on record as -2.46%; with Escherichia coli, -5.85%.
Turning to `Cc1ccc(NC(=O)Cn2nc3ccc(SC(C)(C)C)nn3c2=O)cc1Cl`, the Inhibition with Staphylococcus aureus is listed as 3.27%; in the test with Escherichia coli it was -0.69%.
Consider `COc1cccc(Cn2nc3ccc(-c4ccccc4)nn3c2=O)c1`, for which the values for the Inhibition in the test with Staphylococcus aureus and with Escherichia coli were 13.4% and -1.58%, respectively.
